The full ranking holds about 33,000 sequences; the median of “E-score (-0.5 to 0.5)” is about -0.013, and the highest 2% start at about 0.3. The sample holds the highest values, similar sequences and a random draw of the others, so the mix is not that of the screen.
target: T1, Msn1 (UniProt P22148); assay: PBM E-score (8-mer binding enrichment) (E-score (-0.5 to 0.5)); higher = stronger / more preferred TF binding; conditions: protein concentration: 200 nM; construct: GST-full length
T1 sequence: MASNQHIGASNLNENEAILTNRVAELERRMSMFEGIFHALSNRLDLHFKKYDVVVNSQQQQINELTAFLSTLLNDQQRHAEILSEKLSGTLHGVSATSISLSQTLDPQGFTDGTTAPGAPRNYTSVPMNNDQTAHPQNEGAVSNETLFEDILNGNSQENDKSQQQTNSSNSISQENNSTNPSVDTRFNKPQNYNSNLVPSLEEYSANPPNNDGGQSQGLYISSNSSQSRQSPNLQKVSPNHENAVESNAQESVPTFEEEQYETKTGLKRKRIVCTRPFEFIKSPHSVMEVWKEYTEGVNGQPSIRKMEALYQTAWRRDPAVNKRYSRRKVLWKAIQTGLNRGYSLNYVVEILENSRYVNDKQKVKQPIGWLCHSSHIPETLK
Description: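 Universal 'all 10-mer' protein binding microarrays (Agilent AMADID 015681) probed with GST-tagged S. cerevisiae TFs (full-length or DBD) made by in vitro transcription/translation (PURExpress), about 100-200 nM. Bound TF was detected with fluorescent anti-GST. Each ungapped 8-mer (which stands for itself and its reverse complement) is scored by the PBM enrichment score (E-score), a modified Wilcoxon-Mann-Whitney statistic from -0.5 to +0.5, computed with the Universal PBM Analysis Suite. Scale: above 0.35 generally sequence-specific binding.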

Sequence	PBM E-score
CCTGTCTA	0.143
CAGCAGAC	0.0732
ACTCGTAC	-0.0875
AAAGGCCG	-0.00669
TGTACCAA	0.328
AAAAATAT	0.208
CGACAAAA	0.423
GCAGGACC	-0.0863
GCATATGC	-0.0698
AGTATGTG	0.0347
GGGACAGA	0.262
ATTGTCCG	0.468
AGAGGTCG	-0.105
TAGACGAA	0.0138
GCCGACAA	0.117
AAAATTGC	0.054
CATAGATA	0.126
AAGGACAG	0.296
AATGGACG	0.185
ACATATGT	0.28
ACAATTGT	0.363
TGAACTCA	0.0356

Sequence	PBM E-score
CTATTAAA	0.179
CAAAAAGA	0.0247
GGGTCCAA	-0.104
AGCTCACA	-0.111
AATATTGC	0.218
AATTAGCG	0.0486
GGTGCGGA	-0.047
TCCCCAGA	-0.107
ATAGTGGA	0.0789
AGACACAG	0.131
TAAGACAA	0.395
CGGTACAC	0.123
AACATGTG	0.0694
GAGCCTTA	-0.168
CCATTAAC	0.139
GGGTCCGA	-0.115
ACGTACAT	0.307
TACGTCCA	0.179
CGTCTGCA	0.0663
AAGACACT	0.163
CTATCGCA	-0.201
GCTTGTCC	0.454

Sequence	PBM E-score
GTGACTGA	0.0999
TCCTCTAA	-0.0667
CTCTTAGC	-0.0929
TAGGCAAA	0.0155
CCCGGACG	-0.156
ACTCCCTC	-0.312
CAGGACGC	0.00853
AAAGGACG	0.032
AACTTGAT	0.321
AGTTGTCG	0.168
CACTGGGA	0.131
GGTGGAGA	-0.396
AACACGCC	-0.12
GACATAAC	0.396
ACATTTTA	0.377
CGATGTTC	-0.0457
GACATTTA	0.474
GCAGGACA	0.47
CCCGACAG	0.052
GTGTCTTA	0.04
ACTGTCGC	-0.134
AACCTGGT	0.00051

Sequence	PBM E-score
GACATACC	0.4
CCCAGCCA	-0.156
CTGCGATA	0.0274
CATGTCCG	0.436
ACATGTCT	0.436
ATGTCTAA	0.403
ATGTCGTC	0.191
ACACATAG	0.0311
CTTAGACA	0.232
GCGAGGAC	0.0256
AAGCAAAG	-0.064
AGTTTGTG	-0.0605
ACACTAAC	0.119
CCGACTGC	-0.00611
AACAAGTC	0.103
AATAGGAC	0.387
ACTTTTGA	0.208
ATGCGTGC	-0.0193
CGCGCCCG	-0.0907
TACGGAGA	-0.0508

From the supplement of paper PMC3334620
